Measurements from the supplement of paper PMC12669032.
Values joined by “and” are separate entries in the source; they are usually repeats but may differ in a detail not shown here. Equal values may be shown once. A number with no mark means an inactive call.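 The calls were made as follows: active = AUC reduced over 20% with Padj below 0.05 in at least 2 of 3 replicates; inactive = otherwise.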

Legend:
Experiment in all cases: growth AUC relative to DMSO control (median of replicates) (fraction); higher = more growth (less inhibition), active = hit call of the paper
Conditions in all cases: 20 µM; 24 h
Akkermansia muciniphila = system: Akkermansia muciniphila
Outline: (§1)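 Gut bacteria were grown singly in mGAM at 37 °C without oxygen, from OD600 0.05, alongside 20 µM compound in 1% DMSO, and OD600 was read each hour for 24 h. Area under the growth curve was normalised to the median of solvent-only wells per plate, or to row and column medians on the industrial chemical plate. The minimum OD was set to 0 beforehand, and the reported value is the median of three biological replicates grown on separate days.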

Bacteroides caccae = system: Bacteroides caccae
Outline: as §1

Bacteroides clarus = system: Bacteroides clarus
Outline: as §1

Bacteroides dorei = system: Bacteroides dorei
Outline: as §1

Bacteroides stercoris = system: Bacteroides stercoris
Outline: as §1

[1] = system: Bacteroides thetaiotaomicron
Outline: as §1

Bacteroides uniformis = system: Bacteroides uniformis
Outline: as §1

[2] = system: Bifidobacterium longum subsp. longum
Outline: as §1

Clostridium difficile = system: Clostridium difficile
Outline: as §1

Collinsella aerofaciens = system: Collinsella aerofaciens
Outline: as §1

Coprococcus comes = system: Coprococcus comes
Outline: as §1

Escherichia coli ED1a = system: Escherichia coli ED1a
Outline: as §1

Escherichia coli IAI1 = system: Escherichia coli IAI1
Outline: as §1

Eubacterium rectale = system: Eubacterium rectale
Outline: as §1

[3] = system: Fusobacterium nucleatum subsp. animalis
Outline: as §1

Lactobacillus gasseri = system: Lactobacillus gasseri
Outline: as §1

Lactobacillus paracasei = system: Lactobacillus paracasei
Outline: as §1

Odoribacter splanchnicus = system: Odoribacter splanchnicus
Outline: as §1

[4] = system: Parabacteroides distasonis
Outline: as §1

Parabacteroides merdae = system: Parabacteroides merdae
Outline: as §1

Row | SMILES | growth AUC (Akkermansia muciniphila) | growth AUC (Bacteroides caccae) | growth AUC (Bacteroides clarus) | growth AUC (Bacteroides dorei) | growth AUC (Bacteroides stercoris) | growth AUC [1] | growth AUC (Bacteroides uniformis) | growth AUC [2] | growth AUC (Clostridium difficile) | growth AUC (Collinsella aerofaciens) | growth AUC (Coprococcus comes) | growth AUC (Escherichia coli ED1a) | growth AUC (Escherichia coli IAI1) | growth AUC (Eubacterium rectale) | growth AUC [3] | growth AUC (Lactobacillus gasseri) | growth AUC (Lactobacillus paracasei) | growth AUC (Odoribacter splanchnicus) | growth AUC [4] | growth AUC (Parabacteroides merdae)
1 | CCNS(=O)(=O)C(F)(F)C(F)(F)C(F)(F)C(F)(F)C(F)(F)C(F)(F)C(F)(F)C(F)(F)F | 0.945 | 0.986 | 0.906 | 1.02 | 0.896 | 0.993 | 0.966 | 0.905 | 1.04 | 1.13 | 0.995 | 0.987 | 0.99 | 0.975 | 0.968 | 1.05 | 0.891 | 0.978 | 1.01 | 0.947
2 | CCCSP(=S)(OCC)Oc1ccc(SC)cc1 (centres undefined) | 0.897 | 0.998 | 0.958 | 1 | 1.06 | 0.979 | 0.998 | 0.971 | 1.01 | 1.04 | 1.04 | 1.01 | 0.959 | 0.985 | 1.07 | 0.946 | 1.02 | 1.07 | 0.98 | 0.996
3 | O=C(NC(=O)c1c(F)cccc1F)Nc1cc(Cl)c(OC(F)(F)C(F)C(F)(F)F)cc1Cl (centres undefined) | 0.997 | 0.981 | 0.982 | 1.02 | 1.01 | 0.99 | 0.962 | 0.981 | 1.04 | 0.94 | 0.919 | 0.996 | 1 | 1.01 | 1.01 | 0.989 | 0.976 | 0.993 | 0.964 | 0.988
4 | BrCCBr | 1.11 | 0.998 | 1.01 | 1.02 | 1.17 | 0.987 | 1 | 1.03 | 0.997 | 0.995 | 1.03 | 1.03 | 1.01 | 1.06 | 1.01 | 1.03 | 1 | 1.06 | 1.04 | 0.99
5 | CCOP(=S)(OCC)OP(=S)(OCC)OCC | 0.981 | 0.986 | 0.953 | 0.993 | 1.02 | 0.956 | 0.988 | 1.01 | 0.986 | 1.02 | 0.985 | 0.968 | 0.979 | 0.928 | 1.04 | 1.23 | 1.04 | 0.98 | 1.02 | 0.984
6 | CC1(C)C(C=C(Cl)Cl)C1C(=O)OC(C#N)c1cccc(Oc2ccccc2)c1 (centres undefined) | 1.06 | 0.942 | 1.03 | 1.02 | 1.24 | 0.963 | 1.01 | 0.926 | 0.986 | 0.966 | 0.945 | 1.01 | 0.98 | 1.05 | 1.05 | 0.776 | 0.951 | 1.07 | 0.98 | 1.02
7 | CP(=O)(O)CCC(N)C(=O)[O-].[NH4+] (centres undefined) | 1.08 | 1.04 | 1.03 | 0.977 | 1.2 | 1 | 1.02 | 1.02 | 1.01 | 1.02 | 1.06 | 1.02 | 1.02 | 1.08 | 1.17 | 0.944 | 1.08 | 1.02 | 1.1 | 1.03
8 | O=c1oc2ccccc2c(O)c1C1CC(c2ccc(-c3ccccc3)cc2)Cc2ccccc21 (centres undefined) | 0.831 | 0.895 | 0.66 (active) | 0.904 | 0.00795 (active) | 0.76 (active) | 0.858 | 0.886 | 0.803 | 0.975 | 0.946 | 1 | 0.959 | 0.502 | 1.02 | 0.574 | 0.887 | 0.959 | 0.0292 (active) | 0.0278 (active)
9 | N#Cc1c(O)c(Cl)c(Cl)c(C#N)c1Cl | 1.02 | 0.98 | 0.979 | 0.969 | 0.979 | 0.995 | 0.784 (active) | 1.02 | 1.02 | 0.985 | 1.02 | 0.989 | 0.987 | 0.938 | 0.868 | 1.02 | 0.986 | 0.912 | 1.03 | 0.994
10 | COP(=S)(Oc1cc(Cl)c(Br)cc1Cl)c1ccccc1 (centres undefined) | 0.925 | 0.949 | 0.928 | 1.02 | 1.44 | 0.98 | 0.993 | 1.02 | 1.03 | 0.976 | 1.02 | 1.01 | 0.992 | 0.893 | 1.03 | 0.852 | 0.982 | 1.03 | 0.957 | 1.01
11 | CC(Cc1ccc(C(C)(C)C)cc1)CN1CCCCC1 (centres undefined) | 0.735 | 0.963 | 0.951 | 1.01 | 1.15 | 0.974 | 1.02 | 0.99 | 0.971 | 0.959 | 0.931 | 0.998 | 0.932 | 1.03 | 1.02 | 0.988 | 1.03 | 1.05 | 0.946 | 0.997
12 | CCOP(=O)(OCC)O/C(=C\Cl)c1ccc(Cl)cc1Cl | 0.854 | 0.982 | 0.952 | 0.983 | 0.956 | 0.962 | 0.942 | 0.873 | 1 | 1 | 0.994 | 0.984 | 1.01 | 0.899 | 0.987 | 1.06 | 1.02 | 0.972 | 0.725 (active) | 0.945
13 | CCOP(=S)(OCC)Oc1nc(Cl)c(Cl)cc1Cl | 0.91 | 0.999 | 0.95 | 1.03 | 1.07 | 0.978 | 1 | 0.943 | 1.01 | 0.986 | 0.995 | 1.02 | 1.01 | 1.11 | 0.982 | 0.992 | 0.993 | 1 | 0.963 | 0.96
14 | COc1cc(OC)nc(NC(=O)NS(=O)(=O)c2ncccc2C(=O)N(C)C)n1 | 1 | 0.94 | 0.98 | 0.957 | 1.11 | 1.01 | 1.01 | 0.96 | 1 | 0.965 | 0.966 | 1.05 | 0.972 | 0.999 | 1.05 | 0.93 | 0.889 | 1.03 | 1.02 | 0.988
15 | ClC1C(Cl)C(Cl)C(Cl)C(Cl)C1Cl (centres undefined) | – | – | – | – | – | – | – | – | – | 1.02 and 1.01 and 1.03 | – | 0.985 and 1.04 and 1.03 | 1 and 1.02 and 1.01 | 1.02 and 0.946 and 1.01 | – | – | – | – | – | –
16 | Cc1cc(C)c(C2=C(OC(=O)CC(C)(C)C)C3(CCCC3)OC2=O)c(C)c1 | 1.2 | 0.977 | 1 | 0.988 | 1.23 | 1.05 | 0.958 | 1.05 | 0.98 | 1.02 | 0.974 | 1.02 | 1.03 | 1.04 | 1.09 | 0.918 | 1.14 | 0.978 | 0.772 (active) | 1.04
17 | CCOC(=O)CCN(SN(C)C(=O)Oc1cccc2c1OC(C)(C)C2)C(C)C | 1.1 | 1.04 | 0.985 | 1 | 0.982 | 1.02 | 1.05 | 1.01 | 0.999 | 0.978 | 1.01 | 0.994 | 1.01 | 1.1 | 0.907 | 0.911 | 1.01 | 1.02 | 1.05 | 0.979
